The record followed here is PubChem BioAssay (NCI).

Molecules are shown by their SMILES. The panel holds about 79,000 compounds, 15% with a hit somewhere; the sample as a whole holds those more often. A number with no mark means an inactive call. Active and inactive are the calls of the source. Cut-off read from the data, not from the text of the source: active = growth inhibition above about 70%; inactive = the rest. Where a SMILES comes first, the peptide text is derived from it. [ ]: non-standard residue; d: D form. The star is where a group is joined. ξ: configuration not given here. Cbz = O=C(OCc1ccccc1)*; ξK = NCCCCC(N)C(=O)O

Assay [1] in a line: NCI Yeast Anticancer Drug Screen. Data for the rad50 strain (AID 155).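 Note: 0% = growth of vehicle-only cultures of the same strain.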 Particulars: S. cerevisiae rad50 strain growth inhibition, active compounds read high; at 50.0 µM unless noted. The method, boiled down:
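Relative growth inhibition (compound vs vehicle) was measured in yeast with a defined repair-gene alteration.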

A short description of assay [2]: NCI Yeast Anticancer Drug Screen. Data for the mec2-1 strain (AID 157). Particulars: S. cerevisiae mec2-1 strain, active compounds read high; at 50.0 µM unless noted. The method in brief: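 Test agents were screened against the mec2-1 yeast strain, with defined DNA repair or cell cycle alteration. Growth was scored as inhibition against vehicle-only controls.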
Assay [3] is described as follows: NCI Yeast Anticancer Drug Screen. Data for the sgs1 mgt1 strain (AID 161).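 Note: 0% = growth of cultures given vehicle only.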 Particulars: S. cerevisiae sgs1 mgt1 strain, active compounds read high; at 50.0 µM unless noted. The method, boiled down:
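Read-out: growth inhibition vs vehicle controls. Cells: mutant yeast strain deficient in DNA damage repair.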

The nature of assay [4]: NCI Yeast Anticancer Drug Screen. Data for the cln2 rad14 strain (AID 165).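 Note: 0% = growth equal to vehicle treated cultures.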 Particulars: S. cerevisiae cln2 rad14 strain, active compounds read high; at 50.0 µM unless noted. The method in brief:
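Growth of compound-exposed yeast (cln2 rad14 genotype) measured and expressed as inhibition relative to vehicle.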

Assay [5] can be described thus: NCI Yeast Anticancer Drug Screen. Data for the bub3 strain (AID 167). Particulars: S. cerevisiae bub3 mutant strain, active compounds read high; at 50.0 µM unless noted. The method, boiled down: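 Screening used yeast with an engineered genetic alteration affecting cell cycle control. Compound-exposed cultures were compared with vehicle cultures, and reduced growth was taken as inhibition.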

The nature of assay [6]: NCI Yeast Anticancer Drug Screen. Data for the mlh1 rad18 strain (AID 175). The note with it: S. cerevisiae mlh1 rad18 strain growth inhibition, active compounds read high; at 50.0 µM unless noted. The method, boiled down:
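In this whole-cell yeast screen, a strain with altered DNA damage repair is challenged with compound, and its growth is measured against matched vehicle-treated controls.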

For the compound `NC(=O)CC[n+]1ccccc1`, the growth inhibition is 11.1% in assay [1]; -29.3% in assay [2]; 6.5% in assay [3]; 11.7% in assay [4]; -19.4% in assay [5]; 7.2% in assay [6].

Turning to `CC(N)C(=O)NO` (stereo unspecified), the growth inhibition in assay [1] is -20.4%; in assay [2], -24.6%; in assay [3], -16.2%; in assay [4], -40.6%; in assay [5], 4.85%; in assay [6] it was -36%.

Consider `COc1ccc(OC)c(NC(=O)C(=O)C(C(C)=O)c2nc3ccc(Cl)cc3[nH]c2=O)c1` (stereo unspecified), for which the growth inhibition in assay [1] is -12.8%; in assay [2], 7.75%; in assay [3], -15.5%; in assay [4] it was 12%; in assay [5], 2.5%; in assay [6], -7.35%.

In the case of `CCC(C)(CC=C(C)C)c1ccncc1` (stereo unspecified), the growth inhibition in assay [1] is -6.7%; in assay [2], 1.95%; in assay [3], 3.1%; in assay [4] it was -16.8%; in assay [5], 9.6%; in assay [6], -9.6%.

For `c1ccc(C2Cc3ccccc3C2c2ccccc2)cc1` (stereo unspecified), the growth inhibition was 9.85% in assay [1]; 11% in assay [2]; 22.8% in assay [3]; -17.8% in assay [4]; -7.6% in assay [5]; -13.3% in assay [6].

Consider `O=C(Oc1cccc(OC(=O)c2ccccc2O)c1)c1ccccc1O`, for which the growth inhibition in assay [1] was -1.05%; in assay [2] it was -7.95%; in assay [3], 9.8%; in assay [4] it was -30.8%; in assay [5], 25.9%; in assay [6], -5.35%.

Consider `NC1=C(O)C(=O)C(c2ccc3c(c2)OCO3)O1` (stereo unspecified), for which the growth inhibition in assay [1] is -17.6%; in assay [2], -5%; in assay [3] it was -19.9%; in assay [4] it was -30.2%; in assay [5] it was 24.8%; in assay [6], -5.2%.

On to `CCN(CC)CCNc1ccc2ncn3c4cc(=O)ccc4c(O)c1c23`, for which the growth inhibition was -2.3% in assay [1]; -31.5% in assay [2]; -46.4% in assay [3]; 7.9% in assay [4]; -7.85% in assay [5]; 4.3% in assay [6].

Turning to `O=C1NC(=S)N/C1=C\c1ccc(Cl)cc1`, the growth inhibition in assay [1] was -5.75%; in assay [2] it was -4.8%; in assay [3] it was 15%; in assay [4] it was -5.9%; in assay [5], -9.3%; in assay [6], -39.7%.

As for `CCOC(=O)/C(F)=C/c1ccc(C#N)cc1`, the growth inhibition in assay [1] is 29.3%; in assay [2] it was -19.9%; in assay [3], -4.25%; in assay [4], 3.7%; in assay [5], 8.35%; in assay [6], 15.8%.

For `O=C1c2ccccc2NC(O)c2cccn21` (stereo unspecified), the growth inhibition in assay [1] is 0.3%; in assay [2], 0.2%; in assay [3], -3.75%; in assay [4] it was -25.9%; in assay [5] it was 11.4%; in assay [6], -5.45%.

On to `CCOC(CN)(OCC)c1ccncc1`, for which the growth inhibition in assay [1] is 10.9%; in assay [2], 14.2%; in assay [3], 8.65%; in assay [4], -27.1%; in assay [5] it was 11.2%; in assay [6], -0.05%.

On to `COC(=O)CC(NC(=O)OCc1ccccc1)C(=O)NCC(=O)Oc1ccc([N+](=O)[O-])cc1` (stereo unspecified), for which the growth inhibition in assay [1] is 21.1%; in assay [2], 11.8%; in assay [3], 12.2%; in assay [4], 12.2%; in assay [5] it was 5.75%; in assay [6] it was 8.5%.

Regarding `O=C(CSc1nnc(-c2ccc(N=Cc3ccc(Cl)cc3)cc2)o1)Nc1cccc([N+](=O)[O-])c1`, the growth inhibition in assay [1] is -1.95%; in assay [2] it was -11.1%; in assay [3], 3.85%; in assay [4], 18.1%; in assay [5], -40%; in assay [6], 2.45%.

Consider `CC(=O)NCCc1c[nH]c2ccc(Cl)cc12`, for which the growth inhibition is -33.5% in assay [1]; 21.4% in assay [2]; -27.4% in assay [3]; -11.6% in assay [4]; 26.8% in assay [5]; -10.1% in assay [6].

As to `NCC(=O)NC(CCCCNC(=O)OCc1ccccc1)C(=O)O` (stereo unspecified) (H-Gly-[ξK](Cbz)-OH), the growth inhibition in assay [1] was -6.8%; in assay [2], 21%; in assay [3], -10.7%; in assay [4], -3.5%; in assay [5], -20.1%; in assay [6], -22.4%.

With `Nc1ccccc1S(=O)(=O)Nc1ccccc1`, the growth inhibition was 30.9% in assay [1]; 18.9% in assay [2]; 12.5% in assay [3]; -10.3% in assay [4]; -28.4% in assay [5]; 21.4% in assay [6].

With `Cc1ccc2nc(=O)c3cccnc3n2c1`, the growth inhibition was 25.9% in assay [1]; 31.1% in assay [2]; 29.9% in assay [3]; 5.1% in assay [4]; 23.8% in assay [5]; 12.8% in assay [6].

For `Oc1ccc2ccccc2c1/C=C/c1ccc2c(Br)cc(Br)c(O)c2n1`, the growth inhibition is 60.6% in assay [1]; 41.1% in assay [2]; 28.7% in assay [3]; 38% in assay [4]; 64.9% in assay [5]; 65.3% in assay [6].

On to `O=[n+]1c2c(n([O-])c3ccccc31)CCCCCCCCCC2`, for which the growth inhibition in assay [1] was -52.6%; in assay [2], -1.95%; in assay [3], 7.15%; in assay [4] it was -35.2%; in assay [5], 0.95%; in assay [6] it was 7.9%.

As for `CN(Cc1ccccc1)C(=O)Nc1ccc(Cl)c(Cl)c1`, the growth inhibition was 95.8% (active) in assay [1]; 99% (active) in assay [2]; 99% (active) in assay [3]; 97.1% (active) in assay [4]; 97.7% (active) in assay [5]; 98.5% (active) in assay [6].
